Experimental data from PubChem BioAssay AID743198 (NMMLSC, 2013).
Activity calls are given as the source filed them.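 How the source made its calls: active means at least 15% MAC1-positive differentiation at the top dose and half-maximal dose below 10 µM; inactive means the rest.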

Assay: myeloid differentiation effect on human CD34+ progenitors – cell-based, MAC1 flow cytometry, set 1, SAR follow-up (AID 743198)
Conditions: human CD34+ cells, 4 days; at 10 µM (top of the series)

SMILES	MAC1+ differentiation, normalised	outcome
O=C(CCNC(=O)c1ccc(OC(F)(F)F)cc1)N[C@@H]1CCCc2ccccc21	96.3%	–
O=C(O)c1cccnc1Nc1ccc(Cl)cc1	85%	–
O=C(CNC(=O)c1ccc(OC(F)(F)F)cc1)N[C@@H]1CCCc2ccccc21	–	inactive
O=C(CCNC(=O)c1ccc(C(F)(F)F)cc1)N[C@@H]1CCCc2ccccc21	96%	–
O=C(CCNC(=O)c1ccc(Cl)cc1)NC1CCCc2ccccc21 (stereo not given)	86.2%	–
O=C(CCNC(=O)c1ccc2c(c1)OC(F)(F)O2)N[C@@H]1CCCc2ccccc21	90%	–
O=C(CCNC(=O)c1ccc(Cl)cc1)N[C@H]1CCCc2ccccc21	–	inactive
O=C(CCNC(=O)c1ccc(Cl)c(Cl)c1)N[C@@H]1CCCc2ccccc21	96.1%	–
O=C(CCCNC(=O)c1ccc(OC(F)(F)F)cc1)N[C@@H]1CCCc2ccccc21	–	inactive
O=C(CCNC(=O)c1ccc(Cl)cc1)N[C@@H]1CCCc2ccccc21	95.7%	–
